Measured values published in PubChem BioAssay (NCATS).
Records with an inconclusive call do not appear. Entries that show only a call come without a potency. Activity calls are given as the source filed them. The call rests on the fitted dose curve; in most records, active means well fitted curve in the direction sought with a large enough effect; inconclusive means small, poorly fitted or top-dose-only effect, or another doubt; inactive means no such curve, though single readings can be large; an effect the other way counts as inactive or inconclusive.

What was measured:
[1] = target: Cellular tumor antigen p53 (Homo sapiens) (UniProt P04637); assay: Primary qHTS for small molecule compounds that upregulate eGFP-tagged delta133p53alpha (in N-terminal) cells. (AID 2060322); conditions: NCI-H358 eGFP-delta133p53alpha fluorescence, 24 h; activation: active compounds read high; further: nearly all actives have a fitted effect of over 75% in size; further: potency means the concentration at half of the fitted maximal effect;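 on activation: cells pre-induced with doxycycline then dosed without doxycycline; series mostly up to about 56 µM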
Outline: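 NCI-H358 cells pre-induced 24 h with 10 ng/ml doxycycline for eGFP-delta133p53alpha, plated dox-free and exposed 24 h at 37C to titrated compounds. Fixed, Hoechst-stained; gated GFP peak intensity by laser scanning cytometry, normalized to DMSO (0%) and 57.5 uM 5-azacytidine (100%).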

[2] = target: Aldehyde dehydrogenase, mitochondrial (Homo sapiens) (UniProt P05091); assay: qHTS for Inhibitors of the Aldehyde Dehydrogenase Family (ALDH2) Primary screen (AID 2061308); further: nearly all actives have a fitted effect of over 55% in size
[3] = target: Retinaldehyde dehydrogenase 3 (Homo sapiens) (UniProt P47895); assay: qHTS for Inhibitors of the Aldehyde Dehydrogenase Family (ALDH1A3) Primary screen (AID 2061315)

Chain of Cellular tumor antigen p53 (Homo sapiens) (P04637 whole entry, looked up): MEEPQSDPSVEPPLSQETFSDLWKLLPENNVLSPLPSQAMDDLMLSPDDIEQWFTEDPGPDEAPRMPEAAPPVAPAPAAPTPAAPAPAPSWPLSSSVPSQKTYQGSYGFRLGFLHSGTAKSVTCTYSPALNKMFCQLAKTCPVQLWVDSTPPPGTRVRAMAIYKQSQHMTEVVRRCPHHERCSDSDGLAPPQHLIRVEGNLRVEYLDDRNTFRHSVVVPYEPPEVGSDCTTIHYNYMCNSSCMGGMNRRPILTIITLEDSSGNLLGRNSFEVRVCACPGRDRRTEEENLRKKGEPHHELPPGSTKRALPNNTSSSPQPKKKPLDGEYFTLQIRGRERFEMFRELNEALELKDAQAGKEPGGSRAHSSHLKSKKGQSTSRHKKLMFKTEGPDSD

Structure (SMILES) | activation [1] | Potency [2] | Potency [3] | Potency [1] | activity change, negative = inhibition [2] | activity change, negative = inhibition [3]
CC(C)c1ccc2c(c1)C(=O)CC1[C@@](C)(C(=O)O)CCC[C@]21C (stereo not given in full) | -2.68% (inactive) | inactive | inactive | – | – | –
C=C1C(=O)O[C@@H]2CC(C)=C([C@@H](C)CCCOC(C)=O)[C@@H](O)[C@H]12 | 28.6% (inactive) | inactive | inactive | – | – | –
C/C(=C\CCC1(C)C2CC3C(C2)C31C)C(=O)O (stereo not given) | 5.36% (inactive) | inactive | inactive | – | – | –
CCC(C)C(=O)O[C@H]1[C@@H](O[C@H]2O[C@H](CO)[C@@H](O)[C@H](O)[C@H]2O)O[C@H](CO)[C@@H](O)[C@@H]1O (stereo not given in full) | 13.7% (inactive) | inactive | inactive | – | – | –
C=C1CC[C@@H]2[C@@](C)(CO[C@@H]3O[C@H](CO)[C@@H](O)[C@H](O)[C@H]3O)[C@H](O)CC[C@@]2(C)[C@@H]1CC/C(C)=C/CO[C@@H]1O[C@H](CO)[C@@H](O)[C@H](O)[C@H]1O | 23.2% (inactive) | inactive | inactive | – | – | –
COc1cc(C(=O)OC[C@H]2O[C@H](O[C@@]3(CO)O[C@@H](CO)[C@H](O)[C@H]3O)[C@H](O)[C@@H](O)[C@@H]2O)ccc1O | -1.53% (inactive) | inactive | inactive | – | – | –
CCCCc1nc(C)c(CC(=S)N(C)C)c(=O)n1Cc1ccc(-c2ccccc2-c2nn[nH]n2)cc1 | 18.1% (inactive) | inactive | inactive | – | – | –
COc1c2c(nc3occc13)C(CC=C(C)C)(OC)C(O)CC2 (stereo not given) | 5.34% (inactive) | inactive | inactive | – | – | –
O=C(O)c1ccnc2cc(C(OCC3CCC(F)(F)CC3)c3ccccc3Cl)[nH]c12 (stereo not given) | 5.67% (inactive) | inactive | inactive | – | – | –
CN1CCN(c2ccc(Nc3cc(-c4cccc(-n5ccc6cc(C7CC7)cc(F)c6c5=O)c4CO)cn(C)c3=O)nc2)CC1 | 2.68% (inactive) | inactive | inactive | – | – | –
O=C(CCCCCCCCC#CI)Oc1ccccc1 | -8.33% (inactive) | inactive | inactive | – | – | –
CC1(C)Oc2ncnc(N)c2N=C1c1ccc(C2CCC(CC(=O)O)CC2)cc1 (stereo not given) | -4.46% (inactive) | inactive | inactive | – | – | –
COC(=O)[C@@]1(O)C=CC[C@@H]2[C@@]3(C)C[C@@H](c4ccoc4)OC(=O)[C@H]3CC[C@]21C | 7.14% (inactive) | inactive | inactive | – | – | –
COCC1OC(OC(C)(C)C2CCC3(C)C=C(C4CCC5C4(C)CC(O)C4OC(C(C)(C)OC6OC(CO)C(O)C(O)C6NC(C)=O)CCC45C)CCC3O2)C(NC(C)=O)C(O)C1O (stereo not given) | -16.8% (inactive) | inactive | inactive | – | – | –
CNS(=O)(=O)c1ccccc1Nc1nc(Nc2ccc(N3CCN(C)CC3)cc2OC)ncc1Cl | – | inactive | inactive | 21.3 µM (active) | – | –
C[C@@H]1O[C@@H](O[C@H]2[C@H](OC(=O)[C@]34CCC(C)(C)C[C@H]3C3=CCC5[C@@]6(C)C[C@H](O)[C@H](O[C@@H]7O[C@H](CO)[C@@H](O)[C@H](O)[C@H]7O)[C@@](C)(CO)C6[C@H](O)C[C@@]5(C)[C@]3(C)C[C@H]4O)OC[C@H](O)[C@@H]2O)[C@H](O)[C@H](O)[C@H]1O[C@@H]1OC[C@@H](O)[C@H](O[C@H]2OC[C@](O)(CO)[C@H]2O)[C@H]1O (stereo not given in full) | 27.7% (inactive) | – | – | – | 5.31% [at 11.2 µM] (inactive) | -7.49% [at 11.2 µM] (inactive)
O=C(/C=C/c1ccc(O)cc1)N[C@@H](Cc1ccc(O)cc1)C(=O)O | 2.29% (inactive) | inactive | inactive | – | – | –
C=C1C(=O)O[C@@H]2/C=C(\CO)CC/C=C(/C=O)C[C@H](O)[C@@H]12 | – | inactive | inactive | 26.9 µM (active) | – | –
CC1(C)C[C@H](O)C[C@@]2(C)[C@H]1[C@H](O)C=C1COC(=O)[C@@]12O | 6.11% (inactive) | inactive | inactive | – | – | –
C[C@@H]1O[C@@H](O[C@H]2[C@H](OC(=O)[C@]34CCC(C)(C)C[C@H]3C3=CCC5[C@@]6(C)C[C@H](O)[C@H](O[C@@H]7O[C@H](CO)[C@@H](O[C@H]8OC[C@](O)(CO)[C@H]8O)[C@H](O)[C@H]7O)[C@@](C)(CO)C6[C@H](O)C[C@@]5(C)[C@]3(C)C[C@H]4O)OC[C@H](O)[C@@H]2O)[C@H](O)[C@H](O)[C@H]1O[C@@H]1OC[C@@H](O)[C@H](O[C@@H]2OC[C@](O)(CO)[C@H]2O)[C@H]1O (stereo not given in full) | -17.6% (inactive) | – | – | – | 8.6% [at 11.2 µM] (inactive) | -7.49% [at 11.2 µM] (inactive)
